Experimental data: PubChem BioAssay (Tox21)
Several values for one entry are separate records, joined by “and”; a condition that tells them apart may be missing. Equal values may be shown once. Results filed as inconclusive are left out. Entries that show only a call come without a potency. More than one record can exist for a structure, and the calls need not agree. Activity calls are given as the source filed them. Unless noted, calls come from the whole dose curve; as a rule, active = well fitted curve in the direction sought with a large enough effect in the repeat runs; inconclusive = weak or mixed curves; inactive = no such curve, though single readings can be large; an effect the other way counts as inactive or inconclusive.

Key:
[1] = qHTS assay to identify small molecule agonists of the hypoxia (HIF-1) signaling pathway - cell viability counter screen (AID 1224844; calls by dose curve; note: nearly all actives have a fitted effect of over 50% in size; note: potency is the fitted concentration of half-maximal effect)
Method in brief: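 CellTiter-Glo luminescence read-out, 30 min RT, taken in the same wells as the beta-lactamase HRE reporter assay; HRE-bla ME-180 cells, 0.5% dialyzed FBS, 17 hr compound treatment at 37C, 5% CO2.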

[2] = qHTS assay to identify small molecule agonists of H2AX (AID 1224845; active = well fitted activation curve with a large enough effect in the signal ratio in the repeat runs, not every such curve was filed as active; the % refers to the signal ratio; note: potency is the fitted concentration of half-maximal effect)
Method in brief: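 Phospho-H2AX Ser139 measured by HTRF (ex 320 nm; em 665 and 620 nm) after 24 hr antibody incubation. Compounds, 15 concentrations, 0.76% DMSO, were applied to CHO-K1 cells for 3hr at 37C before lysis.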

[3] = qHTS assay to identify small molecule agonists of H2AX - cell viability counter screen (AID 1224847; calls by dose curve; note: nearly all actives have a fitted effect of over 30% in size; note: potency is the fitted concentration of half-maximal effect)
Method in brief: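 Quantitative HTS viability measurement: CHO-K1 wild-type cells in serum (10% FBS) medium, short 3 hr drug exposure at 37C with 0.76% DMSO, CellTiter-Glo luminescent detection.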

[4] = qHTS assay to identify small molecule antagonists of the estrogen related receptor (ERR) signaling pathway from Tox21 library (AID 1224848); note: nearly all actives have a fitted effect of over 50% in size; note: potency is the fitted concentration of half-maximal effect
Method in brief: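 ERR cell line, 2,000 cells/well. 6 h settle, then compound (DMSO) added; 18 h at 37 C; ONE-Glo luminescence after 30 min RT.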

[5] = qHTS assay to identify small molecule agonists of the estrogen related receptor (ERR) signaling pathway from Tox21 library (AID 1224849; calls by dose curve; note: nearly all actives have a fitted effect of over 15% in size); conditions: ERR reporter cell line, ONE-Glo luciferase, 18 h
Method in brief: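 Luminescence readout (ONE-Glo, 30 min RT) after 18 h compound exposure at 37 C of NTP-supplied ERR reporter cells; cells were plated 6 h before compound addition by pin tool.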

[6] = qHTS RealTime-Glo MT Cell Viability Assay in HepG2 cells - 24 hour (AID 1224867); note: nearly all actives have a fitted effect of over 50% in size; note: potency is the fitted concentration of half-maximal effect
Method in brief: (§1)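 Cell number in HepG2 cultures estimated from NanoLuc luminescence generated by metabolic reduction of a prosubstrate by living cells. The homogeneous, nonlytic format allowed repeated reads at 0, 8, 16, 24, 32 and 40 h of compound exposure.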

[7] = qHTS RealTime-Glo MT Cell Viability Assay in HEK293 cells - 32 hour (AID 1224868); note: nearly all actives have a fitted effect of over 50% in size; note: potency is the fitted concentration of half-maximal effect
Method in brief: (§2)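 Homogeneous bioluminescent viability format in HEK293 cells (600 cells/well). Following 5 h at 37 C/5% CO2, 23 nL compound was pintooled; the signal was measured repeatedly during 40 h incubation.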

[8] = A CellTox Green Cytotoxicity Assay to monitor cytotoxicity in HEK293 cells - 0 hour (AID 1224869); note: nearly all actives have a fitted effect of over 50% in size
Method in brief: (§3)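 Read-out: fluorescence of a cell-impermeant cyanine dye staining DNA of dead cells, proportional to cytotoxicity. HEK293, 600 cells/well with reagent, compound (23 nL DMSO) added after 5 h; reads at 0, 8, 16, 24, 32, 40 h.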

[9] = qHTS RealTime-Glo MT Cell Viability Assay in HepG2 cells - 40 hour (AID 1224870); note: nearly all actives have a fitted effect of over 50% in size; note: potency is the fitted concentration of half-maximal effect
Method in brief: (§4)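 Real-time viability: cells seeded at 600 per well together with NanoLuc and cell-permeant prosubstrate, compounds added after 5 h incubation. Luminescence tracked at 0, 8, 16, 24, 32 and 40 h of exposure.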

[10] = A CellTox Green Cytotoxicity Assay to monitor cytotoxicity in HEK293 cells - 40 hour (AID 1224871); note: nearly all actives have a fitted effect of over 45% in size; note: potency is the fitted concentration of half-maximal effect
Method in brief: as §3

[11] = qHTS RealTime-Glo MT Cell Viability Assay in HEK293 cells - 16 hour (AID 1224872); note: nearly all actives have a fitted effect of over 50% in size; note: potency is the fitted concentration of half-maximal effect
Method in brief: as §2

[12] = qHTS RealTime-Glo MT Cell Viability Assay in HepG2 cells - 8 hour (AID 1224873); note: nearly all actives have a fitted effect of over 55% in size; note: potency is the fitted concentration of half-maximal effect
Method in brief: as §4

[13] = qHTS RealTime-Glo MT Cell Viability Assay in HEK293 cells - 40 hour (AID 1224874); conditions: RealTime-Glo luminescence; max response: stronger effect = lower value; note: nearly all actives have a fitted effect of over 50% in size; note: potency is the fitted concentration of half-maximal effect
Method in brief: (§5)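 Luminescence readout at each listed time point; HEK293, 600 cells/well, RealTime-Glo MT reagent added with cells; compounds pinned (23 nL in DMSO) after 5 h at 37 C; continuous culture at 37 C.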

[14] = A CellTox Green Cytotoxicity Assay to monitor cytotoxicity in HEK293 cells - 24 hour (AID 1224875); note: nearly all actives have a fitted effect of over 45% in size; note: potency is the fitted concentration of half-maximal effect
Method in brief: as §3

[15] = A CellTox Green Cytotoxicity Assay to monitor cytotoxicity in HepG2 cells - 16 hour (AID 1224876); note: nearly all actives have a fitted effect of over 45% in size; note: potency is the fitted concentration of half-maximal effect
Method in brief: (§6)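 HepG2, 600 cells/well premixed w/ CellTox Green; 5 h settle, 37 C/5% CO2; pintool cpd add (DMSO); 37 C, 40 h; fluorescence read at 0, 8, 16, 24, 32, 40 h.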

[16] = qHTS RealTime-Glo MT Cell Viability Assay in HepG2 cells - 32 hour (AID 1224877); note: nearly all actives have a fitted effect of over 55% in size; note: potency is the fitted concentration of half-maximal effect
Method in brief: as §1

[17] = A CellTox Green Cytotoxicity Assay to monitor cytotoxicity in HepG2 cells - 40 hour (AID 1224879); note: nearly all actives have a fitted effect of over 40% in size; note: potency is the fitted concentration of half-maximal effect
Method in brief: as §6

[18] = qHTS RealTime-Glo MT Cell Viability Assay in HEK293 cells - 0 hour (AID 1224880); note: top concentration of the series differs between compounds; nearly all actives have a fitted effect of over 45% in size
Method in brief: as §5

[19] = qHTS assay to identify small molecule agonists of the hypoxia (HIF-1) signaling pathway (AID 1224846; active = well fitted activation curve with a large enough effect in the signal ratio in the repeat runs, not every such curve was filed as active; the % refers to the signal ratio; note: potency is the fitted concentration of half-maximal effect)
Method in brief: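 Beta-lactamase FRET read-out (CCF4-AM substrate) from ME-180 cells carrying an HRE-driven bla reporter, after 17 hrs compound exposure at 37C/5% CO2. Cells were seeded at 2,000 per well in 0.5% dialyzed FBS medium and preincubated 5 hrs.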

[20] = A CellTox Green Cytotoxicity Assay to monitor cytotoxicity in HepG2 cells - 24 hour (AID 1224878); note: nearly all actives have a fitted effect of over 45% in size; note: potency is the fitted concentration of half-maximal effect
Method in brief: as §6

CC[C@@H](N)CO
Potency [1]: inactive | Potency [2]: inactive | Potency [3]: inactive | Potency [4]: inactive | activity change, positive = activation ([5]; at 92.4 µM (top of the series)): -0.0387% (inactive) | Potency [6]: inactive | Potency [7]: inactive | Potency [8]: inactive | Potency [9]: inactive | Potency [10]: inactive | Potency [11]: inactive | Potency [12]: inactive | max response [13]: -8.2% (inactive) | Potency [14]: inactive | Potency [15]: inactive | Potency [16]: inactive | Potency [17]: inactive | Potency [18]: inactive

CC(C)CCOCc1ccccc1
Potency [1]: inactive | Potency [2]: inactive | Potency [19]: inactive | Potency [3]: inactive | Potency [4]: inactive | activity change, positive = activation ([5]; at 92.4 µM (top of the series)): 4.72% (inactive) | Potency [6]: inactive | Potency [7]: inactive | Potency [8]: inactive | Potency [9]: inactive | Potency [10]: inactive | Potency [12]: inactive | max response [13]: 2.97% (inactive) | Potency [14]: inactive | Potency [15]: inactive | Potency [16]: inactive | Potency [20]: inactive | Potency [17]: inactive | Potency [18]: inactive

O=S(=O)(O)c1ccc2nc(-c3ccccc3)[nH]c2c1
Potency [1]: 18.6 µM (active) and 10.7 µM (active) | Potency [2]: inactive | Potency [19]: inactive | Potency [4]: inactive | activity change, positive = activation ([5]; at 42.5 µM (top of the series)): 2.03% (inactive) | activity change, positive = activation ([5]; at 92.4 µM (top of the series)): -3.59% (inactive) | Potency [6]: inactive | Potency [7]: inactive | Potency [8]: inactive | Potency [9]: inactive | Potency [10]: inactive | Potency [11]: inactive | Potency [12]: inactive | max response [13]: 4.15% (inactive) and 2.95% (inactive) | Potency [14]: inactive | Potency [20]: inactive | Potency [17]: inactive | Potency [18]: inactive

CC(=O)CC(C)=O
Potency [1]: inactive | Potency [2]: inactive | Potency [19]: inactive | Potency [3]: inactive | Potency [4]: inactive | activity change, positive = activation ([5]; at 92.4 µM (top of the series)): 3.5% (inactive) | Potency [6]: inactive | Potency [7]: inactive | Potency [8]: inactive | Potency [10]: inactive | Potency [12]: inactive | max response [13]: -5.33% (inactive) | Potency [14]: inactive | Potency [15]: inactive | Potency [16]: inactive | Potency [17]: inactive | Potency [18]: inactive

COC(=O)[C@H]1[C@H]2C[C@@H]3c4[nH]c5cc(OC)ccc5c4CCN3C[C@H]2C[C@@H](OC(=O)c2cc(OC)c(OC)c(OC)c2)[C@@H]1OC
Potency [1]: 24.5 µM (active) and 31.8 µM (active) and inactive | Potency [2]: inactive | Potency [3]: inactive | Potency [4]: 24.3 µM (active) and 19.9 µM (active) and 26.6 µM (active) | activity change, positive = activation ([5]; at 42.5 µM (top of the series)): -35.9% (inactive) | activity change, positive = activation ([5]; at 92.4 µM (top of the series)): -60.3% (inactive) and -57.9% (inactive) | Potency [7]: 5.48 µM (active) and 6.34 µM (active) and 9.52 µM (active) | Potency [8]: inactive | Potency [9]: inactive | Potency [10]: inactive | Potency [13]: 4.36 µM (active) and 7.98 µM (active) and 8.49 µM (active) | Potency [14]: inactive | Potency [17]: 43.6 µM (active) and 40 µM (active) and 23.9 µM (active) | Potency [18]: inactive

C=C(C)C1CC=C(C)C(OC(C)=O)C1 (stereo unspecified)
Potency [1]: inactive | Potency [2]: inactive | Potency [19]: inactive | Potency [4]: inactive | activity change, positive = activation ([5]; at 92.4 µM (top of the series)): 2.18% (inactive) and 0.969% (inactive) | Potency [7]: inactive | Potency [8]: inactive | Potency [9]: inactive | Potency [10]: inactive | Potency [11]: inactive | Potency [12]: inactive | max response [13]: -4.93% (inactive) and 11% (inactive) | Potency [14]: inactive | Potency [16]: inactive | Potency [20]: inactive | Potency [17]: inactive | Potency [18]: inactive

Cc1cc(Cc2cc(C)cc(C(C)(C)C)c2O)c(O)c(C(C)(C)C)c1
Potency [1]: 9.82 µM (active) and 9.77 µM (active) | Potency [2]: 56.9 µM (active) and 45 µM (active) | Potency [3]: 40.3 µM (active) and 31.8 µM (active) | Potency [4]: 27.4 µM (active) and 30.6 µM (active) | activity change, positive = activation ([5]; at 92.4 µM (top of the series)): -73.5% (inactive) and -62.7% (inactive) | Potency [6]: 49.2 µM (active) and 43.6 µM (active) | Potency [7]: 9.82 µM (active) and 15.5 µM (active) | Potency [8]: inactive | Potency [9]: 55.2 µM (active) and 49 µM (active) | Potency [10]: 43.9 µM (active) and 43.6 µM (active) | Potency [12]: 38.9 µM (active) | Potency [13]: 8.75 µM (active) and 15.5 µM (active) | Potency [14]: 43.9 µM (active) and 43.6 µM (active) | Potency [15]: 39.1 µM (active) and 38.9 µM (active) | Potency [16]: 49.2 µM (active) and 49 µM (active) | Potency [20]: 43.9 µM (active) and 43.6 µM (active) | Potency [17]: 49.2 µM (active) and 43.6 µM (active) | Potency [18]: inactive

C=CS(=O)(=O)O
Potency [1]: inactive | Potency [2]: inactive | Potency [3]: inactive | Potency [4]: inactive | activity change, positive = activation ([5]; at 92.4 µM (top of the series)): -0.911% (inactive) | Potency [6]: inactive | Potency [7]: inactive | Potency [8]: inactive | Potency [9]: inactive | Potency [10]: inactive | Potency [11]: inactive | Potency [12]: inactive | max response [13]: 2.23% (inactive) | Potency [14]: inactive | Potency [15]: inactive | Potency [17]: inactive | Potency [18]: inactive

CC(C)(C)NCC(O)c1cc(O)cc(O)c1 (stereo unspecified)
Potency [1]: inactive | Potency [2]: inactive | Potency [19]: inactive | Potency [3]: inactive | Potency [7]: inactive | Potency [8]: inactive | Potency [9]: inactive | Potency [10]: inactive | Potency [11]: inactive | Potency [12]: inactive | max response [13]: 4.94% (inactive) | Potency [14]: inactive | Potency [15]: inactive | Potency [16]: inactive | Potency [17]: inactive | Potency [18]: inactive

CCC[C@H](N[C@@H](C)C(=O)N1[C@H](C(=O)O)C[C@@H]2CCCC[C@@H]21)C(=O)OCC
Potency [1]: inactive | Potency [2]: inactive | Potency [19]: inactive | Potency [6]: inactive | Potency [7]: inactive | Potency [8]: inactive | Potency [9]: inactive | Potency [10]: inactive | Potency [12]: inactive | max response [13]: 4.1% (inactive) and 12.6% (inactive) | Potency [14]: inactive | Potency [15]: inactive | Potency [16]: inactive | Potency [20]: inactive | Potency [17]: inactive | Potency [18]: inactive

c1cnc2cc3c(cc2n1)C1CNCC3C1
Potency [1]: inactive | Potency [2]: inactive | Potency [19]: inactive | Potency [3]: inactive | Potency [4]: inactive | activity change, positive = activation ([5]; at 42.5 µM (top of the series)): 1.11% (inactive) | Potency [6]: inactive | Potency [7]: inactive | Potency [8]: inactive | Potency [10]: inactive | Potency [11]: inactive | Potency [12]: inactive | max response [13]: 11% (inactive) | Potency [14]: inactive | Potency [15]: inactive | Potency [16]: inactive | Potency [17]: inactive | Potency [18]: inactive

CCN(CC)c1ccc2c(C)cc(=O)oc2c1
Potency [1]: inactive | Potency [2]: inactive | Potency [19]: 44 µM (active) and 43.6 µM (active) | Potency [3]: inactive | Potency [6]: inactive | Potency [7]: 34.9 µM (active) | Potency [8]: inactive | Potency [9]: inactive | Potency [10]: inactive | Potency [11]: 39.2 µM (active) | Potency [12]: inactive | Potency [13]: 39.2 µM (active) | Potency [14]: inactive | Potency [15]: inactive | Potency [16]: inactive | Potency [20]: inactive | Potency [17]: inactive | Potency [18]: inactive
